A selection: hits, their analogues and other compounds. The true share with any hit is near 1.7%.
GLP1R cytotox – cytotoxicity counter-screen for GLP-1 receptor inverse agonists | AID 624418 | 410,000 compounds, 0.13% hits | HEK293 cAMP-luciferase reporter cells, luminescence, 24 h | Potency, µM (series often up to 38.3 µM), most hits filed as inhibitors;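 also: loss of luciferase light is scored as toxicity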
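A 23 nL compound transfer followed 12 hours of cell culture at 37 deg C; exposure then lasted 24 hr. Luciferase assay detection reagent was dispensed and plates read for luminescence after a 12 min room-temperature wait.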
PTHR1 agonist – agonists of human PTHR1 parathyroid hormone receptor; Q03431; HEK293 GP2 PTHR1 cells, GloSensor cAMP luminescence, 1 h; Potency, µM (doses to about 115 µM), most hits filed as activators; 410,000 compounds, 0.075% hits; AID 743266; also: nearly all actives have a fitted effect of over 55% in size
Target sequence (Q03431 whole entry, looked up): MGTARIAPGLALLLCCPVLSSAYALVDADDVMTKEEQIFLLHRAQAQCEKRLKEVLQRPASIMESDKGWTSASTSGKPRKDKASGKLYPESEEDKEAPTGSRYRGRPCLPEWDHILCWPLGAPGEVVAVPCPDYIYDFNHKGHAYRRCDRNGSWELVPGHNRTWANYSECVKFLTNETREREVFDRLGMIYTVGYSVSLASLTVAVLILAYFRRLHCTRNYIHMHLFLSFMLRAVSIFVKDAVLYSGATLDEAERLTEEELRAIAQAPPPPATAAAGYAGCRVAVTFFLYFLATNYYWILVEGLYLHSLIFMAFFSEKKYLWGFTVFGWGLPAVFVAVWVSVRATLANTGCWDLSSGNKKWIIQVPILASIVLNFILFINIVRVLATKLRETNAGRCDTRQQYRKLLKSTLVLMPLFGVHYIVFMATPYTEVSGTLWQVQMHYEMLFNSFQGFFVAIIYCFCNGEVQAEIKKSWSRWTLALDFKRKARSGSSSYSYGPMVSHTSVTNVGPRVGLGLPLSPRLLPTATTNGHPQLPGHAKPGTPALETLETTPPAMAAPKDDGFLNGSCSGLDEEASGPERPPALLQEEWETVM
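HEK-293-derived GP2 cells expressing PTHR1 and a GloSensor cAMP reporter, 3,000/well, plated overnight, given luciferin plus IBMX (each 0.5 mM as added) for 1 h at 37 °C, then compound for 1 h at 37 °C. Luminescence was read after 15 min at room temperature.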
GLP1R inv ag – acts as inverse agonist at human GLP-1 receptor | P43220 | HEK293 GLP-1R CRE-luciferase, luminescence, 24 h; GLP-1R form is constitutively active | Potency, µM (highest dose often 38.3 µM), usual class: inhibitors | 410,000 compounds, 1.6% hits; also: nearly all actives have a fitted effect of over 55% in size
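Constitutively active GLP-1R drives a cAMP-responsive luciferase in stably transfected HEK293 cells; test compounds are added after overnight (12 h) attachment and left 24 hr, and signal loss in luminescence marks inhibition.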
GLP1R ag – GLP-1 receptor (human) agonism; HEK293 GLP-1R CRE-luciferase, luminescence, 4-6 h; cells express a hypersensitive GLP-1R form; Potency, µM (titrated, usually from 45.6 µM), most hits filed as activators; 380,000 compounds, 0.007% hits
Each line names hits and unclear results; the compound was inactive in the other large screens. Calls follow the shape of the dose curve; as a rule, active = well fitted curve in the direction sought with a large enough effect; inconclusive = small, poorly fitted or top-dose-only effect, or another doubt; inactive = no such curve, though single readings can be large; an effect the other way counts as inactive or inconclusive.

CCOc1ccc(-c2c(C(=O)N/N=C/c3cccs3)nnn2-c2nonc2N)cc1	none
COc1cccc(/C=N/NC(=S)NC2CC3CC2C2C=CCC32)c1O (centres undefined)	GLP1R cytotox inconclusive
O=C1CN(C(=O)c2ccc(Br)o2)C(c2ccc(F)cc2)c2cc(Cl)ccc2N1 (centres undefined)	GLP1R inv ag 3.5µM
Cc1cc(C)c2sc(N(CCN(C)C)C(=O)c3c(F)cccc3F)nc2c1	GLP1R inv ag 7.1µM
COc1ccccc1NC(=O)CN1C(=O)CC(c2ccc(C)c(C)c2)=Nc2ccccc21	GLP1R inv ag 10µM (no result: GLP1R ag)
CC1CCCCC1NCC#CCOc1ccc(Cl)cc1 (centres undefined)	GLP1R inv ag 11µM
CCCc1ccc(-c2cc(C(=O)N3CCN(c4ccccn4)CC3)c3ccccc3n2)cc1	GLP1R inv ag 3.2µM
NC(=S)N/N=C/c1ccc2ccccc2c1	GLP1R cytotox 3.2µM, GLP1R inv ag 5.6µM
O=C(Nc1ccccc1Cl)NN1CCCCCC1	GLP1R inv ag 2µM
CCOC(=O)c1ccccc1Nc1cn(C(C)=O)c2ccccc12	none
O=C(Nc1cccc(Cl)c1)OCCOC(=O)Nc1cccc(Cl)c1	GLP1R cytotox inconclusive, GLP1R inv ag 10µM
CC1(C(=O)N(Cc2ccccc2)Cc2ccccc2)CC1(Br)Br (centres undefined)	GLP1R inv ag 3.98µM
Cc1ccc(-c2cn3c(n2)sc2cc(C(=O)NC4CCCCC4)ccc23)cc1	none (no result: GLP1R ag)
CC1=Nc2cc(C(=O)NCCCN3CCOCC3)ccc2Sc2c(C)ccc(C)c21	GLP1R inv ag 8.91µM
COc1ccccc1N(Cc1ccccc1)S(=O)(=O)c1cccc(C(=O)NC2CC(C)(C)NC(C)(C)C2)c1	GLP1R cytotox inconclusive, GLP1R inv ag 5.01µM
CC(NC(=O)CSc1n[nH]c(N)n1)c1ccccc1 (centres undefined)	none
N#CC(C#N)=C(N)CSc1cccc[n+]1[O-]	GLP1R cytotox 4.5µM, GLP1R inv ag inconclusive
Cc1cc(C)c(NC(=O)c2nc3ccccc3nc2N2CCCCC2)c(C)c1	none (no result: GLP1R ag)
CCCn1c(SCC#N)nc2c(c1=O)C1(CCCC1)Cc1ccccc1-2	GLP1R inv ag inconclusive
COc1ccc(N(Cc2ccccc2)C(=O)c2nc(SC)ncc2Cl)cc1	GLP1R inv ag 11.2µM (no result: GLP1R ag)
COc1ccc(-c2nn(-c3ccccc3)cc2/C=N/Nc2ccc3ccccc3n2)cc1OC	GLP1R cytotox 13µM, GLP1R inv ag inconclusive
COc1ccc(NC2=NC(=S)N(c3ccccc3C)C23CCCCC3)cc1	GLP1R inv ag 7.9µM
c1cnc2cc3c(cc2n1)[C@@H]1CNC[C@@H]3C1	none (no result: GLP1R cytotox, PTHR1 agonist, GLP1R inv ag)
CC1OC(CC(=O)O)CC2=C1C(=O)c1c(O)cccc1C2=O (centres undefined)	GLP1R cytotox 0.89µM, GLP1R inv ag inconclusive
COc1ccc(C(=O)NC(C(=O)N2CCN(C/C=C/c3ccccc3)CC2)C(C)C)cc1 (centres undefined)	none
CCN(C(=O)Cn1cnc2onc(-c3ccc(F)cc3)c2c1=O)c1cc(C)ccc1C	none
CCN(CC)CCNc1nc(-n2nc(C)cc2C)nc2sc3c(c12)CC(C)(C)OC3	GLP1R cytotox inconclusive, GLP1R inv ag 4.5µM
Cc1ccc(CN(C)C(=O)CN2C(=O)NC3(CCCc4ccccc43)C2=O)c(C)c1 (centres undefined)	GLP1R inv ag 3.2µM
CCOC(=O)C1(Cc2cccc(OC)c2)CCN(Cc2cccc(OC)c2OC)CC1	GLP1R inv ag inconclusive
Cc1ccc(Nc2nc(-c3ccc(S(=O)(=O)N4CCCC4)cc3)cs2)cc1C	GLP1R inv ag inconclusive
Cc1ccccc1OCC(=O)Nc1ccc2c(c1)Cc1ccccc1-2	none
Cc1ccc2occ(CC(=O)Nc3ccc(S(=O)(=O)N4CCC(C)CC4)cc3)c2c1	GLP1R inv ag inconclusive (no result: GLP1R ag)
COc1ccccc1Cc1nc2ccccc2nc1SCC(=O)N1CCC(C)CC1	none
COC(=O)C(Nc1ccccc1Cl)(c1cc(C)c(O)c(C)c1)C(F)(F)F (centres undefined)	GLP1R cytotox inconclusive, GLP1R inv ag 4.5µM
CS(=O)(=O)c1cccc(-c2nnc(NC(=O)c3ccc4c(c3)OCCO4)o2)c1	none (no result: GLP1R ag)
O=C(Nc1cccc(C(F)(F)F)c1)Oc1ccc(Cl)c2cccnc12	GLP1R inv ag 13µM
CCOc1ccccc1NC(=O)Cn1c(=O)n(Cc2ccco2)c(=O)c2ccc(C(=O)NC3CCCC3)cc21	none
CCOP(=O)(OCC)C(NC(=O)Nc1cccc(Cl)c1)c1ccccc1 (centres undefined)	GLP1R inv ag 7.94µM
COc1ccc(N2CCN(C(=O)Cc3c(C(=O)O)c(C)cn3C)CC2)cc1	none (no result: GLP1R ag)
O=C(NCCC1=CCCCC1)NC12CC3CC(CC(C3)C1)C2	GLP1R inv ag 5.62µM
O=C(Cn1cc(SCc2ccc(C(F)(F)F)cc2)c2ccccc21)N1CCCCCC1	GLP1R inv ag 7.1µM (no result: GLP1R ag)
CCOc1ccc(C(C(=O)NC2CCCC2)N(CCCO)C(=O)c2ccc(-c3ccccc3)[nH]2)cc1 (centres undefined)	GLP1R inv ag 13µM
O=[N+]([O-])c1ccc(Sc2cccc3cccnc23)c([N+](=O)[O-])c1	GLP1R cytotox 3.2µM, GLP1R inv ag inconclusive
CCOc1ccc(CNC(=O)C2CCN(c3nnc(-n4c(C)ccc4C)s3)CC2)cc1	none (no result: GLP1R ag)
CCN(CC)c1nn2c(=O)c(C(=O)NCc3cccc(C)c3)cnc2s1	none (no result: GLP1R ag)
COc1cccc2c1C(CCCC(=O)O)CCC2 (centres undefined)	none
CCN1C=C(Cc2ccc(OC)cc2)C2=C(C1)C(c1ccc(OC)cc1)C(C#N)=C(N)O2 (centres undefined)	GLP1R inv ag 6.3µM
CC(C(=O)Nc1cccnc1)c1ccc([N+](=O)[O-])cc1 (centres undefined)	none
O=C(CC(c1ccccc1)c1ccccc1O)N1CCCC1 (centres undefined)	none
CC(CCc1ccccc1)NC(=O)CNc1cccc([N+](=O)[O-])c1 (centres undefined)	GLP1R inv ag 10µM
CN1[C@@H]2CCC[C@@H]1CC(NC(=O)c1nn(C)c3ccccc13)C2 (some centres undefined)	none (no result: GLP1R cytotox, PTHR1 agonist, GLP1R inv ag)
Nc1c(C(=O)O)ccc2c1C(=O)c1ccccc1C2=O	GLP1R cytotox 10µM
Cc1ccc2c(CC(=O)N(Cc3ccc(N(C)C)cc3)Cc3ccco3)coc2c1C	GLP1R inv ag inconclusive (no result: GLP1R ag)
COc1ccc(Cn2c(C(=O)O)c(CNCCc3cccs3)c3ccc(C)cc32)cc1	none (no result: GLP1R ag)

Source: PubChem BioAssay (National Center for Advancing Translational Sciences (NCATS))
